Laboratory results taken from PubChem BioAssay AID525 (The Scripps Research Institute Molecular Screening Center, 2006).
Screen size: about 65,000 compounds; about 360 (0.55%) were called active. Shown is part of a subset that was picked to be rich in actives. A number with no mark means an inactive call.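 The calls were made as follows: active = inhibition above the mean inhibition of all tested compounds plus 3 SD (cut at about 48% in these data); inactive = the rest.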

The molecules below were run against Steroidogenic factor 1 (Homo sapiens) (UniProt Q13285) (assay: inhibitors of human SF-1, primary screen, cell-based, CHO-K1, Gal4-SF-1 LBD, luciferase luminescence (AID 525;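 also: 0% = SF-1 transfected cells with DMSO and 100% = mock-transfected cells lacking SF-1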)). Details: CHO-K1 Gal4-SF-1 LBD luciferase reporter; at 10 µM; stronger effect = higher value.
Chain of Steroidogenic factor 1 (Homo sapiens) (Q13285 whole entry, looked up, the tested form may be a part): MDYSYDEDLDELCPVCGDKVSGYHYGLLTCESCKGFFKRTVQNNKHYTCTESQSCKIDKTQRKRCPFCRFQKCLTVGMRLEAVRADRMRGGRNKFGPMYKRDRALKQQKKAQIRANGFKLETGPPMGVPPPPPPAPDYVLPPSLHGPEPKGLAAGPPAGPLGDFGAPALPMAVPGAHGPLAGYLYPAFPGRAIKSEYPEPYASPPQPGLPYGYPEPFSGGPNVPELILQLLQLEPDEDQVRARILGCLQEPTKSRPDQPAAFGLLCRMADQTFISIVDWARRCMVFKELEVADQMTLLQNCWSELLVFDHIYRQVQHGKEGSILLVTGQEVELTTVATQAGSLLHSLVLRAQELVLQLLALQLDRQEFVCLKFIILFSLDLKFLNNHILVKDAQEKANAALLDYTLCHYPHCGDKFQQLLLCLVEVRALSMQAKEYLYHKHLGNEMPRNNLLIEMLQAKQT

Row | Structure (SMILES) | inhibition
1 | CCOC(=O)C1=C(C)NC(C)=C(C(=O)OCC)C1c1ccccn1 | 6.7%
2 | C=CCn1c(=O)c2ccccc2n2c(SCC(=O)N3CCCc4ccccc43)nnc12 | 8.4%
3 | COc1cc(C2C3C(=O)N(c4ccccc4)C(=O)C3ON2c2ccccc2)ccc1O (centres undefined) | -51.7%
4 | CC(C)(CNCC(O)c1ccccc1)N1CCOCC1 (centres undefined) | -12.6%
5 | COc1ccccc1Nc1ncnc2c1oc1ccccc12 | -91.8%
6 | CC(C)OCCCNc1ncnc2c1[nH]c1ccc(F)cc12 | 84.1% (active)
7 | COC(=O)c1ccc(NC(=O)c2ccco2)cc1 | -85.3%
8 | CCCOc1ccccc1C(=O)NCCCC(=O)O | -3.2%
9 | Fc1cc(F)c2nc(N3CCOCC3)sc2c1 | -52.6%
10 | Cc1cccc(CC(=O)Nc2c3c(nn2-c2cccc(Cl)c2)CS(=O)C3)c1 (centres undefined) | 13.6%
11 | Nc1ccc(-c2nnc(-c3ccc(-c4ccccc4)cc3)o2)cc1 | -55.2%
12 | CCCOC(=O)Nc1ccccc1C(N)=O | -2.2%
13 | COc1ccc(OC)c(CNC(=O)C2CCCN(c3nc4ccccc4o3)C2)c1 (centres undefined) | 9.1%
14 | CN(Cc1ccccc1)Cc1ccccc1F | 9.2%
15 | Clc1ccc(Cc2nnc(-c3cccs3)o2)cc1 | -59.5%
16 | O=S(=O)(c1cccs1)N1CCc2ccccc2C1 | 12.2%
17 | COc1ccccc1-c1cc(C(=O)N2CCCCC2)no1 | -82.1%
18 | CSCC[C@H](NC(=O)NCCc1ccc(F)cc1)C(=O)O | -3.2%
19 | CCCCOC(=O)c1[nH]c(C)c(C(=O)OC)c1C | -77.7%
20 | COC(=O)c1ccccc1NC(=O)C1CCN(S(=O)(=O)c2cc(OC)ccc2OC)CC1 | 4.4%
21 | Cc1ccsc1C(=O)OCC(=O)c1cc(C)n(CC2CCCO2)c1C (centres undefined) | 80.5% (active)
22 | CCOc1cc(S(=O)(=O)NC2CC(C)(C)NC(C)(C)C2)ccc1F | -4.6%

Row | Structure (SMILES) | inhibition
23 | CC(C)C(=O)Nc1cccc(C(=O)Nc2ccc3c(c2)OCO3)c1 | -55%
24 | COCc1cc(C)nc(Nc2cc(C)ccc2C)c1C#N | 3.4%
25 | CCOc1cccc(NC(=O)CC#N)c1 | -9.5%
26 | Clc1cccc(Cl)c1Cn1nnc(-c2cccs2)n1 | -50.8%
27 | COc1ccc(-c2nc(-c3ccccc3)no2)c(OC)c1 | 82.9% (active)
28 | COc1ccc(CCNC(=O)CSc2nc(C)nc3c2oc2ccccc23)cc1OC | -27.3%
29 | Cc1nnc(SCC(=O)NCc2cccs2)[nH]c1=O | 13.6%
30 | O=C(Nc1ccccc1C(F)(F)F)c1cc(-c2ccc(O)cc2)on1 | -64.4%
31 | COC(=O)c1sc(NC(=O)c2ccc(OC)cc2OC)nc1C | 57.8% (active)
32 | O=C(NCCCN1CCN(C2CCCCC2)CC1)Nc1ccccc1C(F)(F)F | -13.5%
33 | CCc1ccc2oc(-c3ccc(N)cc3)nc2c1 | 50.8% (active)
34 | O=C(CCS(=O)(=O)c1ccccc1)Nc1nc2c(s1)CCCC2 | -3.7%
35 | O=C1CCC(Cc2ccccc2)N1 (centres undefined) | 7.6%
36 | Cn1c(=O)c2cn(-c3cccc4ccccc34)cc2n(C)c1=O | -21.5%
37 | CC1=C(C(=O)OCc2ccccc2)C(c2ccco2)n2ncnc2N1 (centres undefined) | 14.7%
38 | CC(C)COC(=O)c1ccc(NC(=O)C2C3C=CC(C3)C2C(=O)O)cc1 (centres undefined) | -63.7%
39 | COc1ccc2c(c1)CCc1c(C(=O)N3CCCC3)noc1-2 | -55.3%
40 | CN(C)c1ccc(CNC23CN4CN(CN(C4)C2)C3)cc1 | 14.1%
41 | CC1CSc2nnc(CCc3ccccc3)n21 (centres undefined) | 3.6%
42 | COc1ccccc1NC(=O)CSc1nnc(Cc2cccn2C)n1-c1ccc(F)cc1 | 16.2%
43 | COC(=O)c1ccc(NCC(=O)c2ccccc2)cc1 | -68.7%
44 | c1cc(-n2cnnn2)ccc1NC1=NCCC1 | 9.1%

Row | Structure (SMILES) | inhibition
45 | CCOC(=O)c1c(C(C#N)C#N)cc(C)nc1C | -2.3%
46 | CCOc1ccccc1-n1c(SCC(=O)NCc2ccco2)nnc1-c1ccncc1 | 6.1%
47 | N#CCCN1CCN(S(=O)(=O)c2ccc(S(=O)(=O)N3CCCC3)cc2)CC1 | 18%
48 | O=C(C1CCN(S(=O)(=O)c2cnc[nH]2)CC1)N1CCN(Cc2ccc3c(c2)OCO3)CC1 | 6.1%
49 | CCOC(=O)N1CCN(C(=O)C2CCN(c3ncnc4c3sc3cccc(F)c34)CC2)CC1 | 55.2% (active)
50 | CCS(=O)(=O)N1CCC(C(=O)N2CCN(c3ccccc3)CC2)CC1 | 0.7%
51 | CCC(=O)Oc1cccc(C(=O)Nc2ccc(-c3nnc(-c4ccco4)o3)cc2)c1 | -79.8%
52 | c1ccc(CSc2nnc(-c3ccco3)n2Cc2ccccc2)cc1 | -76%
53 | COc1ccccc1Oc1ccc(S(=O)(=O)Nc2cccnc2)cc1 | 13.8%
54 | O=C(c1cnn2ccccc12)N1CCc2ccccc21 | -111%
55 | COCCN(CC(=O)Nc1ccccc1C)S(=O)(=O)c1ccc(S(=O)(=O)N2CCCC2)cc1 | 0.4%
56 | COc1cccc2sc(Nc3nc(C)c(C(C)=O)s3)nc12 | -109%
57 | Cn1c(NC(=O)c2ccco2)c(-c2ccccc2Cl)c(=O)c2ccccc21 | -7.6%
58 | COc1ccc(-c2cc(C(=O)NC(C(=O)O)C(C)C)c(C)o2)cc1OC (centres undefined) | -56.5%
59 | CCCOc1ccc(/C(O)=C2/C(=O)C(=O)N(CCN(C)C)C2c2ccc(OC)c(OC)c2)cc1 (centres undefined) | -2.4%
60 | O=C(NCc1ccco1)c1cc2sccc2n1Cc1ccc(F)cc1 | 11%
61 | CCOC(=O)c1ccc(-c2ccc(C(=O)Nc3cccnc3)o2)cc1 | -51.3%
62 | CCCCCN(C(=O)NC(=O)Nc1ccccc1OC)S(C)(=O)=O | -5.9%
63 | O=C(c1cccc(C(=O)N2CCc3ccccc32)n1)N1CCc2ccccc21 | 0.9%
64 | COc1ccc(OCCCC(=O)Nc2nnc(C3CCCO3)s2)cc1 (centres undefined) | -1.2%
